The target in one test is GST-Hu-p50 (Homo sapiens, UniProt P19838 7-356). Nature of the test: protein-binding microarray (PBM); PBM: ~300 nM protein, 6 mM HEPES pH 7.8, 80 mM KCl, 0.5 mM EDTA, 0.5 mM EGTA, 6% glycerol, 35 ng/ul poly-dIdC, 1% milk, 1 h, room temperature; Ap Aiptasia and Nv Nematostella (sea anemones) / Co Capsaspora / Aq Amphimedon (sponge) / Dm Drosophila / Hu human; RHD is the Rel homology domain; high values mean tight binding. Particulars: dsDNA, one strand shown.
Test [1] addresses T1, GST-Nv-NF-kB (Ser allele) (Nematostella vectensis, UniProt A7UNT2 2-411).
T1 sequence: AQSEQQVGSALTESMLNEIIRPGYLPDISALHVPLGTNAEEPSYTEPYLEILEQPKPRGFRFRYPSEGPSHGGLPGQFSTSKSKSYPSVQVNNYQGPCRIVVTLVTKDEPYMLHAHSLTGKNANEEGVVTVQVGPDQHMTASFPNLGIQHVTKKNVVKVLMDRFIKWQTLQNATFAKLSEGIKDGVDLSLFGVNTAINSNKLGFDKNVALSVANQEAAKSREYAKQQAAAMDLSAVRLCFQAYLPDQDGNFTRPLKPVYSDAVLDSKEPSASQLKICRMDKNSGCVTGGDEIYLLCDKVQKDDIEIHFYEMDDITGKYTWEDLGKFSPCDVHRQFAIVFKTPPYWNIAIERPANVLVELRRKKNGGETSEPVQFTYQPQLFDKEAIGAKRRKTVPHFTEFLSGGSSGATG
The description is as above. Particulars: dsDNA, one strand shown.

Chain of GST-Hu-p50 (P19838 7-356): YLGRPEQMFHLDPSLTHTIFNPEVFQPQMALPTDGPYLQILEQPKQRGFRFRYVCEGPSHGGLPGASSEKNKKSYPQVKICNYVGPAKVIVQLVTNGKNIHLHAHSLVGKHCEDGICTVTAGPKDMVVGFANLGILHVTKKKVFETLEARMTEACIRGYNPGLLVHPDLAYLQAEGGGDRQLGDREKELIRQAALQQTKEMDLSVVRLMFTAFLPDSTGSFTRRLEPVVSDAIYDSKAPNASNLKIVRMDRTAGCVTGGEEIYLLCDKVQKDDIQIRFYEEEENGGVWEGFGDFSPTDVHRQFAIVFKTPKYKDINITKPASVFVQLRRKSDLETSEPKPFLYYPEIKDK

In the test with GST-Hu-p50, “CCGATTAACATCAGGAAACACCATGATGTTAATCGGGTCTTGATTCGCTTGACGCTGCTG” displayed a binding signal of 1.95 z-score. “CCGATTAACATCAATTTCCCGTATGATGTTAATCGGGTCTTGATTCGCTTGACGCTGCTG”: in the test with GST-Hu-p50, the binding signal worked out at 2.68 z-score. Same read-out and setting: for “CCGATTAACATCAGGGGAGATTATGATGTTAATCGGGTCTTGATTCGCTTGACGCTGCTG” the value was 4.94 z-score; for “CCGATTAACATCAGGACTATCCCTGATGTTAATCGGGTCTTGATTCGCTTGACGCTGCTG”, 1.81 z-score; for “CCGATTAACATCATGGGGTGTGCTGATGTTAATCGGGTCTTGATTCGCTTGACGCTGCTG”, 1.49 z-score. Still for that read-out and setting: then “CCGATTAACATCAGGGAAAATCATGATGTTAATCGGGTCTTGATTCGCTTGACGCTGCTG”, with 3.98 z-score; and “CCGATTAACATCAAGGGAAAAAATGATGTTAATCGGGTCTTGATTCGCTTGACGCTGCTG”, with 4.89 z-score.

Consider “CCGATTAACATCACTATTTTCCCTGATGTTAATCGGGTCTTGATTCGCTTGACGCTGCTG”, for which the binding signal with GST-Hu-p50 came out at 3.18 z-score. With “CCGATTAACATCACCGTTCCGATTGATGTTAATCGGGTCTTGATTCGCTTGACGCTGCTG”, in the test with GST-Hu-p50, the binding signal was found to be 1.04 z-score. Take “CCGATTAACATCAGGGGTAACACTGATGTTAATCGGGTCTTGATTCGCTTGACGCTGCTG”: in the test with GST-Hu-p50, the binding signal came out at 1.68 z-score. Sequence “CCGATTAACATCAGGGAAAAACCTGATGTTAATCGGGTCTTGATTCGCTTGACGCTGCTG” came in with a binding signal with GST-Hu-p50 of 4.95 z-score. “CCGATTAACATCAGAAAATTTCCTGATGTTAATCGGGTCTTGATTCGCTTGACGCTGCTG” displayed a binding signal in the test with GST-Hu-p50 of 1.69 z-score. The same measure, in the same setting: then “CCGATTAACATCACCTTCTTTACTGATGTTAATCGGGTCTTGATTCGCTTGACGCTGCTG”, with 1.59 z-score; and “CCGATTAACATCAAGGAAAGCCCTGATGTTAATCGGGTCTTGATTCGCTTGACGCTGCTG”, with 1.13 z-score; and “CCGATTAACATCAAGGGAAAAATTGATGTTAATCGGGTCTTGATTCGCTTGACGCTGCTG”, with 4.56 z-score. Sequence “CCGATTAACATCACCCTTGGGAATGATGTTAATCGGGTCTTGATTCGCTTGACGCTGCTG” showed a binding signal with GST-Hu-p50 of 1.55 z-score. For the sequence “CCGATTAACATCACGAAATTCCCTGATGTTAATCGGGTCTTGATTCGCTTGACGCTGCTG”, in the test with GST-Hu-p50, the binding signal was determined as 5.1 z-score. Same read-out and setting: for “CCGATTAACATCAAAAAATTCCTTGATGTTAATCGGGTCTTGATTCGCTTGACGCTGCTG” the value was 1.55 z-score; for “CCGATTAACATCAAGCCCCCCCATGATGTTAATCGGGTCTTGATTCGCTTGACGCTGCTG”, 3.88 z-score; for “CCGATTAACATCAAGAAATTCCTTGATGTTAATCGGGTCTTGATTCGCTTGACGCTGCTG”, 1.18 z-score. On to “CCGATTAACATCAAATATTTCCCTGATGTTAATCGGGTCTTGATTCGCTTGACGCTGCTG”, for which the binding signal with GST-Hu-p50 is 4.62 z-score. In the test with GST-Hu-p50, “CCGATTAACATCATTCCACCAGGTGATGTTAATCGGGTCTTGATTCGCTTGACGCTGCTG” returned a binding signal of 1.04 z-score. In the case of “CCGATTAACATCAATCAGCGGGGTGATGTTAATCGGGTCTTGATTCGCTTGACGCTGCTG”, the binding signal in the test with GST-Hu-p50 was 1.52 z-score. Same read-out and setting: then “CCGATTAACATCACCCCATCTCGTGATGTTAATCGGGTCTTGATTCGCTTGACGCTGCTG”, with 1.44 z-score. The same measure, in the same setting: for “CCGATTAACATCAGGGGAACTAATGATGTTAATCGGGTCTTGATTCGCTTGACGCTGCTG” the value was 4.28 z-score; for “CCGATTAACATCAGGAAGTTACCTGATGTTAATCGGGTCTTGATTCGCTTGACGCTGCTG”, 1.42 z-score; for “CCGATTAACATCAGGGGTTACACTGATGTTAATCGGGTCTTGATTCGCTTGACGCTGCTG”, 1.37 z-score. The same measure, in the same setting: then “CCGATTAACATCACAATAACGGGTGATGTTAATCGGGTCTTGATTCGCTTGACGCTGCTG”, with 1.74 z-score; and “CCGATTAACATCACATCTTCCCCTGATGTTAATCGGGTCTTGATTCGCTTGACGCTGCTG”, with 4.51 z-score. Turning to “CCGATTAACATCAAAAATTCCATTGATGTTAATCGGGTCTTGATTCGCTTGACGCTGCTG”, in the test with GST-Hu-p50, the binding signal was determined as 1.07 z-score.

“CCGATTAACATCAATAAAATTCCTGATGTTAATCGGGTCTTGATTCGCTTGACGCTGCTG” came in with a binding signal with GST-Hu-p50 of 1.02 z-score. In the case of “CCGATTAACATCAGGACAATCCCTGATGTTAATCGGGTCTTGATTCGCTTGACGCTGCTG”, the binding signal with GST-Hu-p50 amounted to 1.84 z-score. On the same count and under the same terms, for “CCGATTAACATCAAGGGCTTCCCTGATGTTAATCGGGTCTTGATTCGCTTGACGCTGCTG” the value was 1.06 z-score; for “CCGATTAACATCAGGAAAAAACCTGATGTTAATCGGGTCTTGATTCGCTTGACGCTGCTG”, 2.63 z-score. As to “CCGATTAACATCAAGGGAAAATATGATGTTAATCGGGTCTTGATTCGCTTGACGCTGCTG”, in the test with GST-Hu-p50, the binding signal came to 4.8 z-score. In the test with GST-Hu-p50, “CCGATTAACATCACCGTTTAGGTTGATGTTAATCGGGTCTTGATTCGCTTGACGCTGCTG” came in with a binding signal of 1.22 z-score. Same read-out and setting: then “CCGATTAACATCAGGGGATACCCTGATGTTAATCGGGTCTTGATTCGCTTGACGCTGCTG”, with 5.1 z-score; and “CCGATTAACATCAATAGTTCCCCTGATGTTAATCGGGTCTTGATTCGCTTGACGCTGCTG”, with 5.26 z-score. On the same count and under the same terms, then “CCGATTAACATCAAAAATTCCCATGATGTTAATCGGGTCTTGATTCGCTTGACGCTGCTG”, with 5.24 z-score. With “CCGATTAACATCAGGGATTTTGATGATGTTAATCGGGTCTTGATTCGCTTGACGCTGCTG”, the binding signal in test [1] was 2.92 z-score; with GST-Hu-p50, 2.85 z-score.

As for “CCGATTAACATCAGGGGAAGCACTGATGTTAATCGGGTCTTGATTCGCTTGACGCTGCTG”, the binding signal in the test with GST-Hu-p50 worked out at 5.16 z-score. In the test with GST-Hu-p50, “CCGATTAACATCAGGGAAAAAAATGATGTTAATCGGGTCTTGATTCGCTTGACGCTGCTG” came in with a binding signal of 4.58 z-score. On to “CCGATTAACATCAGGATATACCCTGATGTTAATCGGGTCTTGATTCGCTTGACGCTGCTG”, for which the binding signal in the test with GST-Hu-p50 is 1.53 z-score. “CCGATTAACATCAGTTCCCCCCATGATGTTAATCGGGTCTTGATTCGCTTGACGCTGCTG”: the binding signal came out at 5.19 z-score in test [1] and 4.95 z-score with GST-Hu-p50. The matching figures for “CCGATTAACATCACATTGTCCCCTGATGTTAATCGGGTCTTGATTCGCTTGACGCTGCTG”: 5.06 z-score and 3.52 z-score. The matching figures for “CCGATTAACATCAAACAGGGAAATGATGTTAATCGGGTCTTGATTCGCTTGACGCTGCTG”: 3.74 z-score and 2.36 z-score.

The record behind these values is publication PMC5700166.
